Shown are actives, neighbours in structure and some others; about 5.3% of the full set was active somewhere.
Tau fibril FP: qHTS for Inhibitors of Tau Fibril Formation, Fluorescence Polarization | K18 P301L tau heparin fibrillization, Alexa594 FP, 6 h | Potency, µM (titrated, usually from 57.7 µM), for the others: at the highest dose activity, negative = inhibition, usual class: inhibitors | 280,000 tested, 0.39% active | AID 1468, 2008; further: potency means the concentration at half of the fitted maximal effect; nearly all actives have a fitted effect of over 55% in size
Target sequence (P10636 561-689 P618L limits assumed): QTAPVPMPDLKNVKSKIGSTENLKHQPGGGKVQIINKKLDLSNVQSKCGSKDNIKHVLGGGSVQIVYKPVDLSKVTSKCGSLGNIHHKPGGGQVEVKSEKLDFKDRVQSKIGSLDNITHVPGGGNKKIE
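FP of Alexa 594-tau after heparin (20 uM) induction. Substrate: human K18 P301L, 15 uM unlabeled, 0.24 uM labeled. Buffer 100 mM sodium acetate pH 7. 6 hr, 37 C.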
Sfp inh: qHTS Assay for Inhibitors of Bacillus subtilis Sfp phosphopantetheinyl transferase (PPTase). 4'-phosphopantetheinyl transferase ffp (Bacillus subtilis), Q9F4F7. Biochemical Sfp PPTase activity, qHTS. Potency, µM, without a hit: largest response in the series, negative = inhibition, usual class: inhibitors. 310,000 tested, 3.5% active. AID 1490, 2009;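 further: the enzyme is Sfp with the accession as filed and its product quenches rhodamine fluorescence; potency means the concentration at half of the fitted maximal effect; 0% = enzyme reaction without inhibitor and -100% = no enzyme wells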
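Step 1, compound plus 15 nM Sfp-PPTase, 15 min, room temperature. Step 2, add rhodamine-CoA (5 uM) and BHQ-2-YbbR (12.5 uM). Step 3, read 525/598 nm fluorescence at 0 and 30 min.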
FBPA coupling cs: qHTS Assay for Inhibitors of Fructose-1,6-bisphosphate Aldolase from Giardia Lamblia: Coupling assay counterscreen | coupling enzyme system counterscreen, AmpLite Red fluorescence | activity change, negative = inhibition, % at 58.2 µM, hits read low | 290,000 tested, 0.67% active; in the data active means activity change below about -30%
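Counterscreen lacking aldolase: glyceraldehyde-3-phosphate coupling-enzyme reagent preincubated 10 min at RT with compound (at 57.5 uM final), then substrate/coupling system with AmpLite Red added; fluorescence read at 525/598 nm after 20 min RT.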
Tau ThT inhib: qHTS for Inhibitors of Tau Fibril Formation, Thioflavin T Binding. Microtubule-associated protein tau (Homo sapiens), P10636. Potency, µM (doses to about 57.4 µM), for the others: top-dose activity, negative = inhibition, actives largely listed as inhibitors. AID 1460, 2008. 270,000 tested, 2.1% active. recombinant tau K18 P301L, heparin-induced fibrillization, ThT fluorescence; further: potency means the concentration at half of the fitted maximal effect; nearly all actives have a fitted effect of over 55% in size
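Using a mix of unlabeled (15 uM) and Alexa 594-labeled (0.24 uM) tau K18 P301L, heparin-triggered fibrillization over 6 hr at 37 C was scored by ThT fluorescence.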
Tau fluor cs: Counterscreen qHTS for Inhibitors of Tau Fibril Formation, Fluorescence Polarization; tau K18 P301L (four-repeat tau fragment) Alexa594 fluorescence, heparin fibrillization; Potency, µM (doses to about 57.7 µM), without a hit: top-dose activity change, negative = decrease; 280,000 tested, 0.93% active; further: potency means the concentration at half of the fitted maximal effect; nearly all actives have a fitted effect of over 55% in size
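Human K18 P301L tau (15 uM unlabeled plus 0.24 uM Alexa 594-labeled, final) in 100 mM sodium acetate pH 7 was mixed with compound and 20 uM heparin and incubated 6 hr at 37 C.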
JMJD2E inh: qHTS Assay for Inhibitors of Human Jumonji Domain Containing 2E (JMJD2E); 230,000 tested, 1.6% active; Potency, µM (top dose mostly 57.1 µM), for the others: at the highest dose activity change, negative = inhibition, actives largely listed as inhibitors; Lysine-specific demethylase 4E (Homo sapiens), B2RXH2; JMJD2E catalytic domain, FDH-coupled NADH fluorescence (FDH is formaldehyde dehydrogenase);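 further: potency means the concentration at half of the fitted maximal effect; 0% = wells with enzyme and -100% = buffer wells without enzyme; nearly all actives have a fitted effect of over 50% in size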
Target sequence (B2RXH2 1-337 limits assumed): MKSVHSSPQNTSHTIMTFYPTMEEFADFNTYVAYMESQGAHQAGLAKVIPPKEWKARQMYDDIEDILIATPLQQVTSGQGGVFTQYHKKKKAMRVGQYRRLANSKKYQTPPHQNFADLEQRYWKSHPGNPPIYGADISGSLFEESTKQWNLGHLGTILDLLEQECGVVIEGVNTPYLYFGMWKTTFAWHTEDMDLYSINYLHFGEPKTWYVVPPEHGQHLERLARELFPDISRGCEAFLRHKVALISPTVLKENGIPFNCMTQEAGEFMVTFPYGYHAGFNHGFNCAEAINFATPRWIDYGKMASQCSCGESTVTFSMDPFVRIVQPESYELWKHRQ
The depositor's hits bear a star; ? = inconclusive; nt = no result shown; ! = not active in a repeat; [ ] = remark or other dose. Unless noted, the call rests on the fitted dose curve; in most records, active means well fitted curve in the direction sought with a large enough effect; inconclusive means small, poorly fitted or top-dose-only effect, or another doubt; inactive means no such curve, though single readings can be large; an effect the other way counts as inactive or inconclusive. Unless noted, on the % scale 0 is the no-effect control and ±100 the full control effect.

SMILES	Tau fibril FP	Sfp inh	FBPA coupling cs	Tau ThT inhib	Tau fluor cs	JMJD2E inh
O=c1[nH]c(=S)[nH]c(O)c1N=Nc1cccc(S(=O)(=O)N2CCOCC2)c1	-2.2%	-9.1%	-2.3	?	-5.0%	-4.2%
CC(=O)[C@@]1(O)CC[C@H]2C3CCC4=CC(=O)CC[C@]4(C)C3CC[C@@]21C (stereo not given in full)	-1.5%	nt	nt	?	-6.2%	8.1%
COc1ccc(C(C)=O)cc1Cc1c(O)[nH]c(=S)[nH]c1=O	nt	50.1µM*	1.9	nt	nt	nt
CCC(C)N1C(=O)/C(=C/c2ccc3c(c2)CCN3CCCCl)C(=O)NC1=S (stereo not given)	?	?	0.7	31.6µM*	?	0.1%
COC(=O)C[C@@](O)(CCC(C)(C)O)C(=O)O[C@@H]1C(OC)=C[C@]23CCCN2CCc2cc4c(cc2[C@@H]13)OCO4	nt	6.9%	2.1	nt	nt	nt
O=C(OC1Cc2c(O)cc(O)cc2OC1c1cc(O)c(O)c(O)c1)c1cc(O)c(O)c(O)c1 (stereo not given)	17.8µM*	17.8µM*	-13.8	6.31µM*	6.31µM*[quencher]	2.51µM*
Cc1cc2c(cc1C)-n1c(-c3ccccc3)c3c(=O)n(C)c(=O)n(C)c3c1C(c1ccco1)N2 (stereo not given)	-7.5%	nt	nt	?	-18.3%	nt
O=C1NC(=O)C(=Cc2coc3ccccc3c2=O)C(=O)N1	?	39.8µM*	4.7	?	-18.5%	20µM*
Cc1c(C)n(O)c2ccc3nonc3c12	?	-11.2%	-24.4	31.6µM*	-28.6%	?
CN(C)CCN(C)CCc1ccc(Cl)c(Cl)c1	?	16.2%	3.1	-4.0%	-0.3%	-8.2%
CC1=NN(c2ccccc2)C(=O)/C1=C/c1c(O)[nH]c(=O)[nH]c1=O	-10.1%	3.9%	0.1	?	-10.4%	-5.1%
COc1cc2c(cc1O)C[C@H]1c3c(cc(O)c(OC)c3-2)CCN1C	nt	8.8%	4.6	nt	nt	?
Cc1cccc(N2C(=O)NC(=O)/C(=C\c3ccc4c(c3)CCCN4Cc3ccccc3)C2=O)c1	-14.3%	44.7µM*	5.4	?	-15.0%	?
CCOC(=O)C1(CCCc2ccccc2)CCN(C2CCCC2)CC1	-7.4%	2.5%	1.1	?	-14.0%	3.5%
O=C(O)CCC(CP(=O)(O)O)C(=O)O (stereo not given)	nt	-7.3%	1.0	nt	nt	nt
C[C@@]12CCC(=O)C[C@@H]1CC[C@@H]1[C@@H]2CC[C@]2(C)C(=O)CC[C@@H]12	-9.4%	12.4%	3.6	-5.7%	-11.8%	4.4%
CC(Cc1cccc(C(F)(F)F)c1)NCCCc1ccccc1 (stereo not given)	1.3%	-0.9%	nt	7.9%	-0.4%	nt
CN(C)[C@@H]1C(=O)C(C(N)=O)=C(O)[C@]2(O)C(=O)C3=C(O)c4c(O)cccc4[C@@](C)(O)[C@H]3[C@H](O)[C@@H]12	nt	-1.7%	-7.3	nt	nt	11.2µM*
C=CCC1C(=O)NC(=S)NC1=O	-11.0%	50.1µM*	0.3	-7.2%	-2.7%	-12.2%
COc1ccc(CN2C(=O)NC(=O)/C(=C/c3cc(OC)c(OC)c(OC)c3)C2=O)cc1	-2.1%	79.4µM*	7.7	nt	-12.0%	-7.2%
O=C(O)c1ccccc1-c1ccc(C=C2C(=O)N(c3ccccc3)C(=S)N(c3ccccc3)C2=O)o1	nt	50.1µM*	1.3	nt	nt	nt
Cn1c(O)c(C(c2ccccn2)c2c(O)n(C)c(=S)[nH]c2=O)c(=O)[nH]c1=S	-13.6%	79.4µM*	4.3	?	-12.4%	?
CC(C1OC(C)(C)C(O)C1O)C1CC[C@@]2(C)C3=CCC4C(C)(C)C(=O)CC[C@]4(C)C3CC[C@@]12C (stereo not given in full)	8.2%	5.5%	-0.2	?	?	-14.3%
CCN1C(=O)C(=Cc2cc(C)n(C3CC3)c2C)C(=O)N(CC)C1=S	-3.8%	?	-0.5	?	-5.2%	-2.4%
COc1ccc(CN2C(=O)NC(=O)/C(=C/c3ccc(OC)c(OC)c3OC)C2=O)cc1	2.6%	39.8µM*	14.0	-17.8%	-4.2%	?
SMILES	Tau fibril FP	Sfp inh	FBPA coupling cs	Tau ThT inhib	Tau fluor cs	JMJD2E inh
COc1ccccc1N1CCN(C2CCN(C(=O)c3cc(OC)c(OC)c(OC)c3)CC2)CC1	10.0%	-27.4%	6.8	-3.3%	1.4%	?
CCN(CC)S(=O)(=O)c1cccc(N=Nc2c(O)n(CC)c(=S)n(CC)c2=O)c1	9.5%	11.7%	2.5	15.8µM*	?	8.1%
Cc1cccc(N2C(=O)NC(=O)/C(=C/c3cc4c(cc3[N+](=O)[O-])OCO4)C2=O)c1	1.5%	35.5µM*	1.7	?	-6.3%	-7.0%
C[C@H](CCC(=O)O)[C@H]1CC[C@@H]2[C@H]3CC[C@H]4C[C@@H](O)CC[C@@]4(C)[C@H]3CC[C@]21C	nt	31.7%	4.9	nt	nt	-1.0%[25.5 µM]
CNC(=O)Oc1cccc(-c2cn3cc(OC(=O)NC)ccc3n2)c1	-11.9%	12.2%	-5.5	14.1µM*	?	?
CCCCCc1nc2c(c(=O)c3ccccc3n2C)c(=O)n1C1CCCCCC1	-0.4%	39.8µM*	2.0	?	-7.7%	-3.1%
C[C@H]1C[C@H](C)C(=O)[C@@H]([C@H](O)CC2CC(=O)NC(=O)C2)C1	5.3%	16.6%	-0.2	-14.2%	-10.7%	8.5%
C=C1C([C@@]2(C)C(OC(C)=O)CC(=O)O[C@@](C)(COC(C)=O)C2CC(=O)OC)C(OC=O)C(OC(=O)C(OC(C)=O)C(C)CC)[C@]2(C)C(c3ccoc3)CC(=O)C12O (stereo not given in full)	12.7%	10.7%	-1.4	?	-26.6%	-7.9%
CCCN1CCc2cccc3c2C1Cc1ccc(O)c(O)c1-3 (stereo not given)	31.6µM*	56.2µM*	nt	14.1µM*	17.8µM*[quencher]	?
CC[C@H](C)[C@H](NC(=O)CN)C(=O)N[C@@H](CC(C)C)C(=O)NCC(=O)N[C@@H](Cc1ccccc1)C(=O)N[C@H](C(=O)N[C@@H](Cc1ccccc1)C(=O)N[C@H](C(=O)N[C@@H](CC(C)C)C(=O)O)[C@@H](C)O)C(C)C	nt	6.5%	2.2	nt	nt	nt
COc1cc(/C=C2\C(=O)NC(=O)N(c3ccccc3)C2=O)cc(OC)c1OC	-12.9%	?	0.5	?	-22.0%	-15.4%
CCN(CC)P(=S)(c1c(C)nc2ccccn12)c1c(C)nc2ccccn12	0.7%	50.1µM*	1.4	-6.1%	2.3%	-15.2%
COc1cc(C2c3cc4c(cc3C(OC(C)=O)[C@H]3COC(=O)C23)OCO4)cc(OC)c1OC (stereo not given in full)	-8.1%	?	-8.1	-5.9%	-17.2%	-11.4%
O=C1NC(=O)C(=Cc2cc3c(cc2[N+](=O)[O-])OCO3)C(=O)N1	28.2µM*	-88.6%	-0.4	12.6µM*	-18.0%	?
COc1cccc(NC(=O)C2CCN(S(=O)(=O)c3cc(-c4noc(C)n4)ccc3C)CC2)c1	?	nt	nt	10.8%	-28.6%	nt

Compound activity deposited in PubChem BioAssay by National Center for Advancing Translational Sciences (NCATS).
